# Reference: publication PMC5540273 (PLoS ONE, 2017)
# Columns and labels:
# Conditions in all cases: concentration: 1 μM, replicates: in singlicate; n = 1
# FGFR1 = test system: FGFR1
# FGFR2 = test system: FGFR2
# FGFR3 = test system: FGFR3
# FGFR4 = test system: FGFR4
# FGR = test system: FGR
# FLT1 = test system: FLT1
# FLT3-autoinhibited = test system: FLT3-autoinhibited
# FLT3 = test system: FLT3
# FLT4 = test system: FLT4
# FRK = test system: FRK
# 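Further: KINOMEscan kinase panel screen.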
Structure (SMILES),%Inh (FGFR1) [%],%Inh (FGFR2) [%],%Inh (FGFR3) [%],%Inh (FGFR4) [%],%Inh (FGR) [%],%Inh (FLT1) [%],%Inh (FLT3-autoinhibited) [%],%Inh (FLT3) [%],%Inh (FLT4) [%],%Inh (FRK) [%]
CN(C)c1ncnc2nc[nH]c12 [SKF-31736],0,0,0,0,0,0,0,0,0,0
Cc1nn2c(=O)cc(N3CCO[C@H](C)C3)nc2n1Cc1cccc(Cl)c1Cl [GSK2373693],6,12,12,63,6,33,13,0,18,5
O=C(Nc1n[nH]c2nc(-c3cccc(O)c3)ccc12)C1CC1 [SB-711805],18,0,0,0,9,10,21,13,0,0
CN(c1ccc(NC(=O)Nc2cccc(Cl)c2)cc1)c1ccnc(N)n1.Cl [GW830707],9,0,0,7,4,97.1,56,97.6,60,49
Nc1ncnc2scc(-c3ccc(NC(=O)Cc4cc(F)ccc4F)cc3)c12.O=C(O)C(F)(F)F [SB-731254-M],28,100,0,9,23,90.7,89,94.1,61,0
COC(=O)Nc1nc2ccc(Oc3ccc(NC(=O)Nc4cc(C(F)(F)F)ccc4F)cc3)cc2[nH]1.Cl [GW654607],26,63,11,17,12,99.6,27,99,99.9,94.7
Cc1ccc(-c2ccc3occ(-c4ccc(S(C)=O)cc4)c3c2)nn1 (centres unmarked),0,2,4,0,15,0,0,0,0,0
O=C(Nc1c(F)cccc1F)c1cc(C(=O)c2ccccc2F)c[nH]1 [GSK1326180],0,0,5,0,0,6,0,1,0,7
COc1cccc2c(-c3ccncc3)c(-c3ccc(F)cc3)nn12 [GW468513],11,0,1,0,13,29,0,22,13,5
Cc1ccc(O)cc1Nc1ccnc2ccc(C(C)(C)C)cc12 [GW856805],14,28,0,0,94.9,26,0,11,35,98.9
Cc1cc(-c2c(-c3ccc(F)cc3)ncn2CCCN2CCOCC2)nc(N)n1 [SB-222517],20,0,0,0,9,0,0,27,0,0
COc1cc(Nc2ccnc3cc(-c4ccncc4)ccc23)cc(OC)c1OC.Cl [GW494610],23,14,15,0,81,21,0,3,0,44
O=C(Nc1n[nH]c2cc(-c3cccs3)ccc12)C1CC1 [SB-731284],18,0,0,0,0,0,65,59,18,0
COc1cc(Nc2nccc(N3CCC(NS(=O)(=O)c4ccc(NC(C)=O)cc4)CC3)n2)cc(OC)c1OC [GSK1379825],17,71,59,69,50,53,73,92,71,35
COc1cccc(-c2nc(-c3ccccc3)[nH]c2-c2ccncc2)c1 [SB-610250],0,0,0,5,14,32,5,0,7,28
CS(=O)(=O)c1cccc(CNc2nc(Nc3ccc4c(c3)CCC(=O)N4)ncc2C(F)(F)F)c1,63,65,36,32,0,77,54,99,89,0
CCNC(=O)/C=C/c1n[nH]c2cc(Sc3ccccc3C(=O)NC)ccc12,79,74,68,14,71,99.9,26,31,99.5,31
Cn1cc(-c2ccc3c(c2)CCN3C(=O)Cc2cc(F)cc(C(F)(F)F)c2)c2c(N)ncnc21 [GSK2635225],26,0,11,33,35,39,13,90,30,18
COc1ccc(C2=C(Nc3cccc(O)c3)C(=O)NC2=O)cc1 [SB-390766],0,0,0,27,0,5,0,0,35,11
CC(=O)Nc1cn2nc(Oc3cccc(NC(=O)c4cccc(C(F)(F)F)c4)c3)ccc2n1,0,91.4,53,50,93.1,98.5,0,97.4,100,99.9
Nc1cccc(-c2ccc3c(N)n[nH]c3c2)c1 [GSK2193613],74,0,0,0,23,14,0,14,0,0
Cc1cccc(Nc2nc(N[C@H]3CCCC[C@H]3N)ncc2C(N)=O)c1.Cl [GSK986310],24,4,3,15,56,43,1,23,24,19

Structure (SMILES),%Inh (FGFR1) [%],%Inh (FGFR2) [%],%Inh (FGFR3) [%],%Inh (FGFR4) [%],%Inh (FGR) [%],%Inh (FLT1) [%],%Inh (FLT3-autoinhibited) [%],%Inh (FLT3) [%],%Inh (FLT4) [%],%Inh (FRK) [%]
CN1CCN(Cc2ccc(NC(=O)Nc3ccc(N(C)c4ccnc(Nc5ccc(CS(C)(=O)=O)cc5)n4)cc3)cc2)CC1.Cl [GW827654],5,23,9,0,49,99.8,95.2,99.8,100,84
CCNc1nccc(-c2c(-c3ccc(F)cc3)ncn2C2CCN(C)CC2)n1,0,6,0,0,0,18,0,24,6,0
CCn1cnc2c(NCc3ccccc3)ncnc21 [SKF-96418],0,0,0,0,0,0,0,0,0,0
Fc1cc(Cl)ccc1Nc1ccnc2cc(-c3ccc(CN4CCOCC4)o3)ccc12 [GW560109],40,33,26,30,91.2,86,6,53,88,86
O=C(O)C(F)(F)F.O=c1[nH]ccc2nc(N[C@@H]3CCNC3)nc(Nc3cc(Cl)cc(Cl)c3)c12 [GSK2188764],0,0,25,27,44,0,67,23,9,4
O=C(Nc1n[nH]c2nc(-c3ccccc3O)ccc12)C1CC1 [SB-711880],31,0,0,3,0,3,0,28,0,0
Cc1ccc(NC(=O)c2ccc(Cl)c(Cl)c2)cc1-c1ccc(C(=O)Nc2ccncc2)cc1 [GSK1398460],0,0,14,6,26,70,14,5,57,82
CC(C)c1nc(-c2cccc(NS(=O)(=O)c3c(F)cccc3F)c2)c(-c2ccnc(Nc3ccc(N4CCOCC4)nc3)n2)s1.Cl [GSK1723980],14,0,4,0,98.4,98.3,0,66,99.9,96.3
Cc1ccc(Nc2ccnc(Nc3ccc(C)c(F)c3)n2)cc1O.Cl [GW582868],1,0,12,5,85,46,0,59,72,92.9
O=C(O)C(F)(F)F.O=c1[nH]ccc2nc(N[C@@H]3CCNC3)nc(Nc3ccc4c(c3)S(=O)(=O)CC4)c12 [GSK2181306],4,33,21,0,45,32,79,61,42,26
COc1cc(Nc2nccc(N3CCC(NC(=O)Nc4ccc5c(c4)OCO5)C3)n2)cc(OC)c1OC (centres unmarked) [GSK1379766],0,0,0,0,4,26,8,65,16,0
Cl.Cl.NC(CNC(=O)c1cc(Br)c(-c2ccnc3[nH]ccc23)s1)c1ccccc1 (centres unmarked) [GSK1322949],45,39,26,29,14,64,1,90.9,17,0
c1ccc(Oc2ccc(Nc3ccnc4cc(-c5ccc(CN6CCCCC6)o5)ccc34)cc2)nc1 [GW567143],9,0,1,1,65,20,67,98.4,23,33
Cc1ccc(O)cc1Nc1ccnc2cc(-c3ccc(CN4CCCCC4)o3)ccc12 [GW557777],25,21,0,2,100,89,8,43,68,99.9
CN(C)CCNS(=O)(=O)c1ccc(-c2ccnc3[nH]ccc23)cc1 [GSK977620],33,9,5,0,4,38,11,65,15,6
Cc1cc(-c2ccnc(Nc3cccc(C#N)c3)n2)cc(C)c1O [GSK1440913],0,54,27,14,37,27,12,48,15,60
NCCC(NC(=O)c1cc(Br)c(-c2ccnc3[nH]ccc23)s1)c1ccccc1.O=C(O)C(F)(F)F.O=C(O)C(F)(F)F (centres unmarked) [GSK1307810],73,74,45,36,13,73,25,88,39,22
Fc1cc(Cl)ccc1Nc1ccnc2cc(-c3ccc(CN4CCSCC4)o3)ccc12 [GW560106],47,34,11,19,90.8,87,0,72,91.6,86
CCOc1nccc(-c2c(-c3ccc(F)cc3)ncn2C2CCNCC2)n1 [SB-249175],25,3,11,4,0,18,18,39,2,6
CSc1ccc(NC2=C(c3ccc(Cl)cc3)C(=O)NC2=O)cc1 [SB-317658],0,9,6,0,29,5,5,1,3,0
Nc1ncc(-c2cn[nH]c2)c2scc(-c3ccc4c(c3)CCN4C(=O)Cc3ccccc3)c12 [GSK2593067],37,31,19,0,80,83,13,98.4,43,38
Cl.N#CCc1ccc(Nc2nccc(Nc3ccc(Oc4ccccc4)cc3)n2)cc1 [GW639905],11,8,13,0,90.2,43,23,94.5,12,39

Structure (SMILES),%Inh (FGFR1) [%],%Inh (FGFR2) [%],%Inh (FGFR3) [%],%Inh (FGFR4) [%],%Inh (FGR) [%],%Inh (FLT1) [%],%Inh (FLT3-autoinhibited) [%],%Inh (FLT3) [%],%Inh (FLT4) [%],%Inh (FRK) [%]
CN(C)CCOc1ccc(-c2cc(-c3ccc(Cl)c(O)c3)c(-c3ccncc3)[nH]2)cc1.Cl.Cl [SB-684387],0,1,30,15,73,0,17,0,1,82
Cn1cc(-c2ccc3c(c2)CCN3C(=O)Cc2cc(F)cc(F)c2F)c2c(N)ncnc21 [GSK2634140],0,0,0,0,48,59,0,31,14,10
Cn1cc(-c2cnc(N)c3c(-c4ccc5c(c4)CCN5C(=O)Cc4ccccc4)csc23)cn1 [GSK2593074],28,40,49,0,75,79,0,99,31,38
Cc1ccc(NC(=O)c2ccnc(N3CCCCC3)c2)cc1-c1ccc(C(=O)NCC2CC2)cc1 [GW775610],4,10,2,0,0,36,6,72,0,32
CN(c1ccc2c(c1)nc(NCc1ccccc1)n2C)c1ccnc(Nc2ccc(CS(C)(=O)=O)cc2)n1.Cl [GW811603],100,27,0,0,33,96.9,58,98.8,99.9,86
CN(c1ccc(NC(=O)N2CCN(CCCN3CCOCC3)CC2)cc1)c1ccnc(Nc2ccc(CS(C)(=O)=O)cc2)n1.Cl [GW830899],0,9,8,5,35,73,75,92.7,38,32
CC(C)(C)c1ccc(C(=O)Nc2cn3cc(-n4ccnc4)ccc3n2)cc1,0,22,11,7,0,0,21,71,0,10
CNc1nccc(-c2ccc3c(N)n[nH]c3c2)n1 [GSK2206003],41,5,11,2,29,49,14,50,5,6
Nc1ncc(-c2ccc3nccc(-c4ccncc4)c3c2)cc1S(=O)(=O)N1CCCCC1 [GSK1693850],0,84,16,0,23,7,0,2,0,1
Cc1ccc(C)c(NC(=O)Nc2ccc(C)c(-c3ccc(C(=O)Nc4ccncc4)cc3)c2)c1 [GSK1398473],0,0,10,3,16,48,0,91.8,39,50
CCn1c(-c2nonc2N)nc2c(-c3ccccc3)ncc(OCCCN)c21.O=C(O)C(F)(F)F.O=C(O)C(F)(F)F [GSK260205],30,0,0,0,38,37,0,12,43,5
COc1cccc(CC(=O)N2CCc3cc(-c4cn(C)c5ncnc(N)c45)ccc32)c1 [GSK2608899],22,0,0,0,15,59,0,66,0,0
CC(C)NCC(Cc1ccccc1)NC(=O)c1cc(Br)c(-c2ccnc3[nH]ccc23)s1.Cl.Cl (centres unmarked) [GSK1383281],86,62,60,64,16,65,0,68,48,0
Cc1ccccc1CC(=O)N1CCc2cc(-c3cn(C)c4ncnc(N)c34)ccc21 [GSK2603346],0,14,8,0,22,59,0,51,29,2
Cl.Cl.NCC(NC(=O)c1cc(-c2cccnc2)c(-c2ccnc3[nH]ccc23)s1)c1ccccc1 (centres unmarked) [GSK1323434],8,0,39,6,42,17,0,5,0,15
Cl.O=C(Nc1ccc(Oc2ccc3[nH]c(NC(=O)c4ccco4)nc3c2)cc1)Nc1cc(C(F)(F)F)ccc1F [GW683134],40,77,36,12,24,98.5,25,99.4,99.9,77
N#Cc1cnc2cc(-c3cnc(CNCCN4CCOCC4)s3)ccc2c1Nc1ccc(Oc2ccccc2)cc1 [GW664114],0,0,2,0,96.7,53,7,70,22,17
COc1cccc(C2=C(Nc3cccc(O)c3)C(=O)NC2=O)c1 [SB-390771],0,29,28,19,33,22,0,3,20,11
O=C1NC(=O)C(c2ccccc2Cl)=C1Nc1cccc(Cl)c1 [SB-342409],0,4,16,94.1,22,11,0,0,0,15
COc1ccc(NC(=O)c2ccoc2)cc1-c1ccc(C(=O)NCC2CC2)cc1 [GW810437],3,0,0,1,0,0,0,0,12,14
O=C(Nc1n[nH]c2nc(-c3ccccc3)ccc12)C1CC1 [SB-708999],0,33,26,12,9,11,0,42,4,5
